KKLEB cytotox: reduces viability of KKLEB cystic fibrosis airway cells. KKLEB CF airway cells viability, ATPlite luminescence, overnight; stronger effect = lower value; cells stimulated with P. aeruginosa culture filtrate. AID 602141. activity change (cytotoxicity), % at 5 µM. actives 0.36% (n = 360,000);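 active = corrected activity change at or below -50% at 5 µM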
HIF-2a inh: blocks HIF-2a reporter activity. actives 0.72% (n = 360,000). inhibition, % at 18.8 µM. 786-0 RCC cells HIF-2a reporter, luciferase luminescence, overnight. AID 624352;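 active = inhibition of the luminescence signal of 40% or more relative to plate controls, in a single-dose primary screen at 18.75 µM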
CF NFkB inh: cystic fibrosis NF-kB activation inhibition; KKLEB NF-kB-GFP reporter, PAF-induced, GFP fluorescence overnight; inhibition, % at 5 µM; actives 0.86% (n = 360,000);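 active = at least 50% inhibition at 5 µM, scaled per plate between neutral and stimulator controls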;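 note: PAF is a Pseudomonas aeruginosa culture filtrate used as stimulus; plate controls were PAF-stimulated DMSO wells for no effect and unstimulated DMSO wells for full effect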
TRAIL sens C8: caspase-8 TRAIL sensitization | NB7+C8 cells + TRAIL, ATPlite viability luminescence | inhibition (viability loss, TRAIL sensitization), % at 10 µM | actives 1% (n = 360,000) | AID 624354;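 active = compounds causing at least 50% loss of cell viability in the single-dose screen, relative to plate controls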
PPC-1+TRAIL kill: PPC-1 cancer cell killing with TRAIL present. PPC-1 cells + TRAIL, ATPLite viability luminescence. actives 0.41% (n = 220,000). cell killing (% activity), % at 4 µM or 5 µM;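 active = cell killing above 50% in the first pass at 4 µM, then a duplicate retest at 5 µM averaging 50% or more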;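 note: plate controls were cells with TRAIL plus DMSO for no effect and medium-only wells lacking cells for full effect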
iPSC survival up: hiPSC single-cell survival enhancement. actives 0.044% (n = 360,000). survival enhancement, % at 20 µM. ATPlite luminescence; 100% = ROCK inhibitor wells, 0% = DMSO; in the data active = survival enhancement above about 18%;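 note: cells exposed to compounds for 16 hours before the ATP read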
Mdm2 MdmX conf: Mdm2/MdmX (human) interaction inhibition, confirmed. shares compounds with HIF-2a inh. SaOS-2 split-luciferase Mdm2/MdmX complementation, luminescence. inhibition, % at 8 µM. actives 99% (n = 740). AID 504601;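 active = mean inhibition of the luminescence signal across two replicates at or above 26 percent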
Target sequence (O15151 whole entry, looked up): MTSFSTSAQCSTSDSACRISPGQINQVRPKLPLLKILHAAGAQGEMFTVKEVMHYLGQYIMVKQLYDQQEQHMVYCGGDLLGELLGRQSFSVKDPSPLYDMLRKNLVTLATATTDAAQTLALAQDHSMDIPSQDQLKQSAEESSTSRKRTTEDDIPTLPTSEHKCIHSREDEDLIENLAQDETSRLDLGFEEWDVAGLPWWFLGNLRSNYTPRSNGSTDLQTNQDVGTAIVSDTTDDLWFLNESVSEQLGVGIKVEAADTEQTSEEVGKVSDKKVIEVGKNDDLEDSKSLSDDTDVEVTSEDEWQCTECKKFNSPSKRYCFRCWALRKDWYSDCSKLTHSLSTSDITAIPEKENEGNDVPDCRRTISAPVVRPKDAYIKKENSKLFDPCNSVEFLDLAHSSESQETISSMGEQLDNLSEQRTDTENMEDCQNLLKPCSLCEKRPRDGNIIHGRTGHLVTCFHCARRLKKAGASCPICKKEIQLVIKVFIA
Target sequence (Q00987 whole entry, looked up): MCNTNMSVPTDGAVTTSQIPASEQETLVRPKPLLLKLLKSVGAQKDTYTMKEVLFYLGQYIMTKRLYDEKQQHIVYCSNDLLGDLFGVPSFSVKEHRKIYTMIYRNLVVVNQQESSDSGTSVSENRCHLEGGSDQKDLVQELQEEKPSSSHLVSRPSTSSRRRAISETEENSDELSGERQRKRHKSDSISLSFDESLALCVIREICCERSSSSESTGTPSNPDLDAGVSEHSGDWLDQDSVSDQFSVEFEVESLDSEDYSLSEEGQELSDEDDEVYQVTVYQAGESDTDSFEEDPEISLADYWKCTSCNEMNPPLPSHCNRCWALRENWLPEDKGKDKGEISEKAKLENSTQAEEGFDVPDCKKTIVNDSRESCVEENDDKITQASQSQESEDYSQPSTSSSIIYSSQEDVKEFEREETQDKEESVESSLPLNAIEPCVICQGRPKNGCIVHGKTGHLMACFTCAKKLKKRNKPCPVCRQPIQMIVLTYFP
HIF-2a conf: confirmation of HIF-2a inhibitors | 786-0 RCC cells, HIF-2a luciferase reporter luminescence, overnight | inhibition, % at 18.8 µM | AID 651580 | actives 56% (n = 1,800) | shares compounds with HIF-2a inh;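 active = mean inhibition across four replicates of at least 40 percent at the single tested concentration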
HIF-1a counter: counter-screen for HIF-2a inhibitors: HIF-1a inhibition in MiaPaCa-2 cells. inhibition, % at 18.8 µM. shares compounds with HIF-2a inh. MiaPaCa-2 HIF-1a luciferase reporter, desferoxamine, overnight. actives 72% (n = 1,800);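 active = mean inhibition of the reporter signal across four replicates at the single tested dose of 50% or more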
* hit, by the source's call; nt = not tested or not shown. Hits are enriched below; roughly 2.2% of the tested compounds scored in any of these assays.

SMILES	KKLEB cytotox	HIF-2a inh	CF NFkB inh	TRAIL sens C8	PPC-1+TRAIL kill	iPSC survival up	HIF-2a conf	HIF-1a counter	others
COc1ccc(-c2cc(=O)c3ccccc3n2C)cc1	1	-9	14	40	16	-2	nt	nt
O=C(C(=Cc1ccc(F)cc1)C(=O)c1ccccc1)c1ccccc1	-7	85*	37	20	nt	0	43*	102*
COC(=O)c1c(NC(=O)c2ccc([N+](=O)[O-])o2)sc2c1CCN(C(C)C)C2	-29	29	75*	53*	nt	0	nt	nt	Mdm2 MdmX conf=84*
COc1ccc(C2C(C(=O)N3CCCC3)c3cc(OC)c(OC)cc3C(=O)N2C)cc1OC (configuration not stated)	0	23	-19	6	15	-2	nt	nt
Oc1ccccc1CNc1ccc(Br)cn1	-22	-214	-11	18	20	-3	nt	nt	Mdm2 MdmX conf=32*
CCN1CSC(=S)N(Cc2ccc(OC)cc2)C1	5	67*	-8	3	-23	-1	-1	42
O=C1C2CCCCC2C(=O)N1c1ccc(S(=O)(=O)Nc2ncccn2)cc1 (configuration not stated)	4	6	5	-26	nt	0	nt	nt
COc1ccc([C@H]2CC(=O)C=C(c3ccc(F)nc3)C2)cc1OC	19	-2	-8	10	nt	0	nt	nt
COc1ccc2nc(C)cc(SCC(=O)NNC(=O)COc3ccccc3)c2c1	-9	18	6	5	7	0	nt	nt
O=C1C(Cl)=C(N2CCN(Cc3ccccc3)CC2)C(=O)N1Cc1ccccc1	-8	40*	10	5	2	0	2	26
COC(=O)C1=C(C)N(Cc2ccccc2)C(=O)N[C@H]1c1cccc(C(F)(F)F)c1	-13	3	24	-4	9	3	nt	nt
O=C(N/N=C/c1ccccc1C(=O)O)c1cccc(S(=O)(=O)N2CCCCC2)c1	9	-3	4	-12	nt	0	nt	nt
CC1(c2ccccc2)NC(=O)N(CC(=O)NNC(=O)c2cccc(Cl)c2)C1=O (configuration not stated)	6	-4	-2	-17	nt	5	nt	nt
Cc1ccc(S(=O)(=O)N(C)c2c(C)ccc(S(N)(=O)=O)c2C)cc1	3	18	11	1	1	2	nt	nt
COC(=O)C1(C(=O)OC)c2ccccc2N(S(=O)(=O)c2ccc(C)cc2)C1CC(=O)c1ccccc1 (configuration not stated)	nt	-2	nt	10	nt	nt	nt	nt
O=Cc1s/c(=N\S(=O)(=O)c2ccccc2)n(CCCCl)c1Cl	-69*	96*	89*	61*	26	8	93*	102*
Cn1cnc([N+](=O)[O-])c1S(=O)(=O)Oc1cccc2ccccc12	-79*	83*	86*	43	nt	-4	31	66*
Cc1ccc(C)c(N=Nc2ccc(O)c3ncccc23)c1	8	16	-21	30	6	-4	nt	nt	Mdm2 MdmX conf=100*
O=C1c2ccc([N+](=O)[O-])cc2C(=O)N1c1ccc(Cl)cn1	13	9	-15	-1	6	0	nt	nt
O=C(CCl)N(c1ccccc1)C1CCS(=O)(=O)C1 (configuration not stated)	-2	31	9	28	18	-2	nt	nt	Mdm2 MdmX conf=103*
COc1cc(CN(C(=O)c2cccs2)C2CCS(=O)(=O)C2)cc(OC)c1OC (configuration not stated)	9	3	-2	-18	nt	0	nt	nt
Fc1cccc(-c2cc3nc4c(c(N5CCOCC5)n3n2)CCCC4)c1	9	-102	9	-3	39	-1	nt	nt
COc1ccc(C2=Nn3c(nnc3-c3ccccc3Cl)SC2)cc1OC1CCOC1 (configuration not stated)	-25	-94	38	23	nt	3	nt	nt
COc1ccc2cc(CCNC(=O)c3ccc4c(c3)OCO4)c(=O)[nH]c2c1	-10	38*	-24	-3	29	0	-12	3
CC(=O)[C@H]1CC[C@H]2[C@@H]3CCC4=CC(=O)CC[C@]4(C)[C@H]3[C@H](O)C[C@]12C	15	-4	-29	-3	20	1	nt	nt
SMILES	KKLEB cytotox	HIF-2a inh	CF NFkB inh	TRAIL sens C8	PPC-1+TRAIL kill	iPSC survival up	HIF-2a conf	HIF-1a counter	others
Cc1sc2ncnc(Sc3nnnn3-c3ccc(Cl)cc3)c2c1C	-57*	41*	84*	13	-13	-5	1	102*	Mdm2 MdmX conf=103*
COc1cc(/C=C/C(=O)c2ccc(C)cc2)ccc1OCC#N	-38	86*	41	13	10	-2	25	102*
CNC(=O)c1cc(Oc2ccc(NC(=O)Nc3ccc(Cl)c(C(F)(F)F)c3)cc2)ccn1	-12	15	75*	71*	nt	2	nt	nt	Mdm2 MdmX conf=99*
O=C(O)c1ccccc1-c1ccccc1C(=O)NCCCO	7	48*	-2	-5	13	1	1	-1
NC(=O)COc1ccc(C(=O)/C=C2/C(=O)Nc3ccccc32)cc1	-7	46*	10	28	nt	0	35	25
Cc1nc2cc(-c3cccc(F)c3)nn2c(C)c1CCC(=O)NC(C)CCc1ccco1 (configuration not stated)	-13	73*	10	4	14	0	82*	72*
CCCC(=O)OCCNc1cc(Sc2nc3ccccc3[nH]2)c2nonc2c1[N+](=O)[O-]	-66*	94*	92*	6	17	-1	69*	74*	Mdm2 MdmX conf=103*
NC(N)=Nc1nc(-c2ccccc2)c2cc(F)ccc2n1	16	40*	-108	20	19	3	16	79*
OCCSc1nc(-c2ccccc2)nc2ccc(F)cc12	-5	-6	-16	12	-13	2	nt	nt
Cc1cc(N2CCN(c3ccc([N+](=O)[O-])c4cccnc34)CC2)c2ccccc2n1	-12	32	-41	28	12	-2	nt	nt	Mdm2 MdmX conf=102*
O=C(OCc1c(F)cccc1Cl)c1cccnc1Cl	5	4	-11	1	nt	0	nt	nt
NS(=O)(=O)c1ccc(CCNC(=O)c2ccncc2)cc1	-1	-4	-18	6	nt	0	nt	nt
Cc1cc(NC2CCCC2)n2nc(C)c(-c3ccccc3)c2n1	-7	-164	2	-1	nt	1	nt	nt

Bioassay records as filed in PubChem.
